This note sets out measurements from PubChem BioAssay (NCATS).

The structures appear in SMILES notation. Records with an inconclusive call do not appear. Entries that show only a call come without a potency. Activity calls are given as the source filed them. The call rests on the fitted dose curve; in most records, active means well fitted inhibition curve with a large enough effect; inconclusive means small, poorly fitted or top-dose-only effect; inactive means flat fitted curve, though single readings scatter.

In this assay the target is Glutathione peroxidase 1 (Homo sapiens) (UniProt P07203). Kind of assay: Primary qHTS Assay for Inhibitors of Recombinant Selenoprotein Glutathione Peroxidase 1 (GPX1) (AID 1845191). Further: nearly all actives have a fitted effect of over 65% in size. As to conditions: recombinant GPX1, GR-coupled NADPH fluorescence, 15 min; series mostly up to 48.8 µM. Put shortly: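 10 nM GPX1 + cpd, 30 min RT; start w/ 1 mM GSH, 0.5 mM cumene hydroperoxide, 0.5 mM NADPH, 100 nM GR, 0.01% BSA; buffer 50 mM Tris-HCl pH 7.5, 2 mM EDTA, 150 mM NaCl; Fl 340/450, 0 & 15 min.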
Sequence of Glutathione peroxidase 1 (Homo sapiens) (P07203 whole entry, looked up): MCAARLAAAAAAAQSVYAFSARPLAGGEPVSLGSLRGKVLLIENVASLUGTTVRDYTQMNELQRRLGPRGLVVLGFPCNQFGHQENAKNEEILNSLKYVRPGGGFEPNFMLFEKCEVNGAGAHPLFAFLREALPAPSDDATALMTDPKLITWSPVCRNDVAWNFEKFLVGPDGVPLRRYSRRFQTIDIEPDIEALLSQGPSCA
For the compound `NC(=O)N1CCC(CC(=O)N2CCC([C@H]3c4ncc(Br)cc4CCc4cc(Cl)cc(Br)c43)CC2)CC1`, the Potency result is “inactive”.

Regarding `C[C@@H](NCc1cc2ccccc2[nH]1)c1cccc2ccccc12`, the Potency result is “inactive”. With `O=C(O)c1ccc(Nc2ncc3c(n2)-c2ccc(Cl)cc2C(c2c(F)cccc2F)=NC3)cc1`, the Potency result is “inactive”. Consider `C[C@H](CCC(=O)O)[C@H]1CCC2C3C[C@H](O)[C@@H]4C[C@H](O)CC[C@]4(C)C3CC[C@@]21C` (stereo partly drawn), for which the Potency entry is “inactive”.

As for `CN(C)c1ccc2cc(C(=O)N[C@@H](CCCN=C(N)CCl)C(=O)NCc3ccccc3)ccc2c1`, the Potency result is “inactive”. For `COc1cccc2c1C(=O)c1c(O)c3c(c(O)c1C2=O)C[C@@](O)(C(=O)CO)C[C@@H]3O[C@H]1C[C@H](N)[C@@H](O)[C@H](C)O1` the value was “inactive”; for `CCN(CC)CCCCNc1ncc2c(n1)N(C)C(=O)N(c1c(Cl)c(OC)cc(OC)c1Cl)C2`, “inactive”; for `COC(=O)[C@H](CCCN=C(N)N)NS(=O)(=O)c1ccc(C)cc1`, “inactive”.

In the case of `COc1cc([C@@H]2c3cc4c(cc3[C@H](O)[C@H]3COC(=O)[C@@H]23)OCO4)cc(OC)c1OC`, the Potency entry was “inactive”. Regarding `CC1(C)O[C@@H]2C[C@H]3[C@@H]4CCC5=CC(=O)C=C[C@]5(C)[C@@H]4[C@@H](O)C[C@]3(C)[C@]2(C(=O)CO)O1`, the Potency result is “inactive”. With `Cn1c(Nc2ccc(C(F)(F)F)cc2)nc2cc(Oc3ccnc(-c4ncc(C(F)(F)F)[nH]4)c3)ccc21`, the Potency entry was “inactive”.

For the compound `C=CC(=O)Nc1ccc2ncnc(Nc3ccc(OCc4cccc(F)c4)c(Cl)c3)c2c1`, the Potency result was “inactive”.

Consider `Cc1ccc(-n2[nH]c(C)c(N=Nc3cccc(-c4cccc(C(=O)O)c4)c3O)c2=O)cc1C`, for which the Potency result is “inactive”.
